This is a sample that favours compounds with a hit; in the whole collection about 1.8% have one here.
PI5P4K alpha inh: inhibitors of human PI5P4K alpha | AID 652105 | 330,000 compounds, 1.2% hits | max response, % | PI5P4Kalpha enzyme, ADP-Glo luminescence, 60 min; active compounds read low; active means max response of -50% or lower; inconclusive means between -30% and -50%; inactive means -30% or higher; further: value at the top dose of about 77 µM
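ADP-Glo luminescence end-point read after a 60 min room-temperature kinase reaction of PI5P4Kalpha plus substrate, initiated with ATP at 5 microM final. Buffer: 0.038 M HEPES pH 7.4, EGTA, 0.1% CHAPS, 5% DMSO.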
Akt phos inh: inhibitors of Akt phosphorylation; Neuro2A IGF-stimulated pAkt S473 HTRF, 20 min; active compounds read low; activity change, % for hits at 50 µM; 360,000 compounds, 0.32% hits; AID 651550; in the data active means activity change below about -80%; inconclusive means mostly about -51% to -80%
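Neuro2A cells in DMEM with 0.5% FBS, overnight at 37 deg C, given compound at single 50 µM final, then IGF (6 nM final) for 20 min at 37 deg C. Lysed; phospho-Akt Ser473 by HTRF after 24 h, 665/615 ratio.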
CtBP-E1A inh: CtBP/E1A binding inhibition; activity change, % (concentration not given with the values); AlphaScreen GST-E1A/His-CtBP binding, 1536-well; active compounds read low; 340,000 compounds, 0.49% hits; AID 651724
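Protein mix (5X: 125 nM each GST-E1A, His-CtBP) was incubated with pinned compound 2 h at 37 deg C in dark, in 50 mM Tris pH 8.0 buffer with 300 mM NaCl. Glutathione donor and nickel acceptor beads followed; AlphaScreen signal read after 1 h.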
Six1-Eya2 inh: blocks human Six1 binding to Eya2 | activity change, % (no concentration beside the values) | AID 651725 | 360,000 compounds, 0.56% hits | AlphaScreen GST-Six1/His-Eya2 binding, biochemical; active compounds read low
Target sequence (O00167 whole entry, looked up): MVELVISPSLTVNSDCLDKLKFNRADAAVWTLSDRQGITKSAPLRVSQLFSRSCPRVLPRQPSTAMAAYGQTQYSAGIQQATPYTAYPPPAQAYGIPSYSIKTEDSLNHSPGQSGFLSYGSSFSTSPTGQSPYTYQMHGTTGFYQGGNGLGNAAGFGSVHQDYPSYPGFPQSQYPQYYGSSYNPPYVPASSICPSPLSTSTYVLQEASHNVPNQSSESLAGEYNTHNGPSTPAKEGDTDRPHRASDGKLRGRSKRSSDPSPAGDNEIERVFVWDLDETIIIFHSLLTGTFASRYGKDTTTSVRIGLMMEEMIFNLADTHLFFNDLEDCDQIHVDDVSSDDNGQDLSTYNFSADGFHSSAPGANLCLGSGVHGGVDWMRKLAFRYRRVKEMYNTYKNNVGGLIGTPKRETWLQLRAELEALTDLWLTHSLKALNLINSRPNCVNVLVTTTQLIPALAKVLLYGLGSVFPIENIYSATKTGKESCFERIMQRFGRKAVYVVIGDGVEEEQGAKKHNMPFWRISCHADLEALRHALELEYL
Target sequence (Q15475 whole entry, looked up): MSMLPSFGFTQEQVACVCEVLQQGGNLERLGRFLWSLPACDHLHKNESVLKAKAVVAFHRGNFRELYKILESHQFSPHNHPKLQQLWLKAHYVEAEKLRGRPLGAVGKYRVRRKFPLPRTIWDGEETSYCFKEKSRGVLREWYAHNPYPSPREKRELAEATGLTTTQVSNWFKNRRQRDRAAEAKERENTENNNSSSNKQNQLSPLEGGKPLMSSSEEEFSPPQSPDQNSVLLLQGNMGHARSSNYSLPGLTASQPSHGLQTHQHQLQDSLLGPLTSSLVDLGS
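AlphaScreen with GST-Six1 and His-Eya2 (5X mix: 250 nM and 500 nM), glutathione donor and nickel acceptor beads; buffer 50 mM Tris pH 8.0, 300 mM NaCl, 1 mM TCEP; 1 h at 37 C in the dark.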
PI4K2A block: blocks human PI4K2A kinase activity. purified PI4K2A, ADP-Glo luminescence, 1 h; active compounds read low. activity change, negative = inhibition, % at 76.9 µM. 420,000 compounds, 0.13% hits; in the data active means activity change below about -50%; inconclusive means mostly about -30% to -49%
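Compounds are screened against recombinant PI4K2A using PI as substrate and ATP, the latter dispensed at 300 microM. Reactions run one hour at ambient temperature before ADP-Glo detection; full inhibition defined by wells lacking enzyme.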
Large screens that a line does not name were inactive. Unless noted, no stated cut-off is given here; in the data, active means activity change below about -65%; inconclusive means mostly about -30% to -63%; inactive means weaker than that.

Cc1ccc(OCCOc2cccc(C=C3C(=O)NC(=O)NC3=O)c2)c(C)c1	PI5P4K alpha inh -62.2, PI4K2A block inconclusive
CN1C(=O)/C(=C/c2ccc(N3CCCCCC3)o2)C(=O)NC1=S	none
Oc1cccc(/C=N/NP(=S)(c2ccccc2)c2ccccc2)c1	Akt phos inh -116.8%
CN1C(=O)/C(=C/c2ccc(Cl)s2)C(=O)NC1=S	PI5P4K alpha inh -80.3
Cn1cccc1/C=C1\C(=O)NC(=O)N(Cc2ccco2)C1=O	PI5P4K alpha inh -79.9
Oc1ccc(C2NCc3ccccc3-n3cccc32)cc1Cl (stereo unspecified)	none
Cc1ccc2c(c1)CC1(CN2C)C(=O)NC(=O)N(CCC2=CCCCC2)C1=O (stereo unspecified)	none
O=C(CN1CCOCC1)Nc1ccc(Br)cc1C(=O)c1ccccc1	none (no result: PI5P4K alpha inh)
Cc1cccc(N2C(=O)NC(=O)/C(=C\c3cccn3-c3ccc(Cl)cc3)C2=O)c1	PI5P4K alpha inh -51.9, PI4K2A block -50.2
CCN[C@@H](C)Cc1ccccc1	none (no result: PI5P4K alpha inh, Akt phos inh, CtBP-E1A inh, Six1-Eya2 inh)
Oc1ccccc1-[n+]1c(-c2ccccc2)cc(-c2ccccc2)cc1-c1ccccc1	PI5P4K alpha inh inconclusive
C=CCN1C(=O)NC(=O)/C(=C/c2ccc(OC)c(COc3ccc(NC(C)=O)cc3)c2)C1=O	PI5P4K alpha inh -66.1, PI4K2A block inconclusive
CN1C(=O)C(=Cc2ccc(Sc3ccccc3)o2)C(=O)N(C)C1=O	none
O=C(O)CC1OCC=C2CN3CCC45C6=CC(=O)C(=O)C([N+](=O)[O-])=C6NC4C1C2CC35 (stereo unspecified)	CtBP-E1A inh inconclusive, PI4K2A block -60.9
NCCCP(=O)(O)CCc1ccccc1	none (no result: PI5P4K alpha inh)
CCOC(=O)Cn1cc(C(=O)c2ccccc2)c2ccccc21	none (no result: CtBP-E1A inh)
Cc1cccc(N2C(=O)NC(=O)/C(=C/c3ccc([N+](=O)[O-])o3)C2=O)c1	PI5P4K alpha inh -77.8, Six1-Eya2 inh inconclusive
Cc1ccccc1[N+](=O)[O-]	none
Cc1cc(/C=C2\C(=O)NC(=O)N(Cc3ccccc3Cl)C2=O)c(C)n1-c1ccc(C(=O)O)cc1	PI5P4K alpha inh -51.6
O=C1NC(=O)N(Cc2ccco2)C(=O)/C1=C/C=C/c1ccco1	PI5P4K alpha inh -83.3, Six1-Eya2 inh inconclusive, PI4K2A block inconclusive
O=[N+]([O-])c1ccc(O)c([N+](=O)[O-])c1	none
COC(=O)C1=C(c2c(C)noc2C)C[C@@H]2CC[C@H]1N2C(=O)NCCO	PI4K2A block -52.7 (no result: CtBP-E1A inh)
O=C1NC(=O)N(Cc2ccccc2)C(=O)/C1=C\C=C\c1ccco1	PI5P4K alpha inh -62.4
CCOC(=O)C1CCN(/C=C2/C(=O)NC(=O)N(Cc3ccco3)C2=O)CC1	PI5P4K alpha inh -72.5
O=C1NC(=O)C(=Cc2ccc(OCCOc3ccc([N+](=O)[O-])cc3)cc2)C(=O)N1	PI5P4K alpha inh -62.5
COC(=O)CSC1=NN1c1cc(C)nc(N)n1	none
C[C@]12CC[C@@H]3c4ccc(OC(=O)N(CCCl)CCCl)cc4CC[C@H]3[C@@H]1CC[C@@H]2O	none (no result: PI5P4K alpha inh, Akt phos inh, CtBP-E1A inh, Six1-Eya2 inh)
CN1C(=O)/C(=C/C=C/c2ccco2)C(=O)NC1=S	PI5P4K alpha inh -90.0, Six1-Eya2 inh inconclusive
Cc1cc(/C=C2\C(=O)NC(=O)N(Cc3ccco3)C2=O)c(C)n1-c1ccc(C(=O)O)cc1	PI5P4K alpha inh inconclusive
O=C(Nc1nc2ccccc2s1)c1cccn(Cc2ccccc2)c1=O	none (no result: PI5P4K alpha inh, Akt phos inh, CtBP-E1A inh, Six1-Eya2 inh)
COCc1cc(OC(=O)N(C)C)nc2c1c(C)nn2C	none
C[C@]12CC[C@@H]3c4ccc(O)c(O)c4CC[C@H]3[C@@H]1CC[C@@H]2O	PI5P4K alpha inh -74.0
Cc1cc(C)cc(N2C(=O)NC(=O)/C(=C/c3cccn3-c3ccc(Cl)cc3)C2=O)c1	none
Cc1cc(/C=C2\C(=O)NC(=O)N(Cc3ccco3)C2=O)c(C)n1-c1ccc(O)cc1	PI5P4K alpha inh -82.9, Six1-Eya2 inh inconclusive, PI4K2A block inconclusive
O=c1[nH]c2ccccc2n1C1CCN(CCCC(c2ccc(F)cc2)c2ccc(F)cc2)CC1	PI5P4K alpha inh -50.7
O=C1NC(=O)C(=Cc2ccco2)C(=O)N1	PI5P4K alpha inh -83.7
C=CCN1C(=O)NC(=O)/C(=C/c2ccc(OC)c(CSc3ccccn3)c2)C1=O	PI5P4K alpha inh -71.4, PI4K2A block inconclusive
O=P(Oc1ccc(Cl)cc1)(N1CC1)N1CC1	none
O=C(O)c1ccc([N+](=O)[O-])c([N+](=O)[O-])c1	PI5P4K alpha inh -50.4
COc1ccc(/C=C2\C(=O)NC(=S)N(C)C2=O)cc1C	PI5P4K alpha inh -57.3, Six1-Eya2 inh inconclusive, PI4K2A block inconclusive
CC(C)C(=O)Nc1nnc(CCN(CCc2nnc(NC(=O)C(C)C)s2)[N+](=O)[O-])s1	none
O=C1NC(=O)C(=Cc2cccc(OCCOc3ccccc3)c2)C(=O)N1	PI5P4K alpha inh -51.7
Cc1cccc(N2C(=O)NC(=O)/C(=C\C=C\c3ccco3)C2=O)c1	PI4K2A block inconclusive
O=C(CCN1CCOCC1)Nc1ccc(Br)cc1C(=O)c1ccccc1	CtBP-E1A inh -84.9, Six1-Eya2 inh -73.9
CCCCOC(=O)c1ccccc1C(=O)OCCCC	none (no result: CtBP-E1A inh)
c1ccc(C2CC3CC(c4ccco4)N2O3)cc1 (stereo unspecified)	none
COc1ccccc1OCC#CCN1CCCC1	none (no result: CtBP-E1A inh)
COC(=O)C1(F)C(=O)NC(=O)NC1O (stereo unspecified)	none (no result: Akt phos inh, CtBP-E1A inh, Six1-Eya2 inh, PI4K2A block)
O=C1NC(=O)C(Sc2ccccc2[N+](=O)[O-])C(=O)N1	PI5P4K alpha inh -54.0, PI4K2A block inconclusive
c1ccc(-c2nc(N3CCOCC3)s[n+]2-c2ccccc2)cc1	PI5P4K alpha inh -66.8
O=C1NC(=O)C(=Cc2c(Cl)cccc2Cl)C(=O)N1	PI5P4K alpha inh inconclusive
O=C1NC(=O)N(c2ccccc2)C(=O)/C1=C/C=C/c1ccco1	PI5P4K alpha inh inconclusive
CN1C(=O)C(=Cc2ccccc2Oc2ccc(Cl)cc2)C(=O)N(C)C1=O	PI5P4K alpha inh inconclusive
CCOC(=O)C1C(=O)N(C)C2(C)CC1c1ccccc1O2 (stereo unspecified)	Akt phos inh -114.2%
C=CCN1C(=O)NC(=O)/C(=C/C=C/c2ccccc2)C1=O	PI5P4K alpha inh inconclusive
O=C1NC(=O)C(=Cc2ccc(Sc3ccccc3)o2)C(=O)N1	PI5P4K alpha inh -51.7
Cc1ccccc1-n1c(C)cc(/C=C2/C(=O)NC(=O)N(Cc3ccco3)C2=O)c1C	none (no result: CtBP-E1A inh)
C=CCN1C(=O)/C(=C/c2ccc(Br)s2)C(=O)NC1=S	PI5P4K alpha inh -94.2 (no result: CtBP-E1A inh)
O=C1NC(=O)N(c2ccccc2F)C(=O)/C1=C/c1ccc(Oc2ccc([N+](=O)[O-])cn2)cc1	PI5P4K alpha inh -52.4
Cc1ccsc1/C=C1\C(=O)NC(=S)N(C)C1=O	PI5P4K alpha inh -83.5 (no result: CtBP-E1A inh)
Cc1cc(/C=C2\C(=O)NC(=O)N(Cc3ccccc3)C2=O)c(C)n1-c1ccc(Cl)c(C(=O)O)c1	PI5P4K alpha inh -94.4, Six1-Eya2 inh inconclusive
CC1Oc2cc3c(-c4c(O)cc(O)c5c(O)c6c(cc45)OC(C)C(C)C6=O)c(O)cc(O)c3c(O)c2C(=O)C1C (stereo unspecified)	PI5P4K alpha inh -108.8

Screening results from PubChem BioAssay.
